The list is not random: actives were taken first. Their share in the collection is about 2.9%.
Vif imaging = inhibitors of HIV Vif | AID 602346 | HEK293T cells, Vif self-association by quenched fluorescence, imaging, 24 h | 340,000 compounds, 0.35% hits | inhibition, % at 7.49 µM; in the data active = inhibition above about 50%, passing the limit was not always enough; inconclusive = no clear call, values can overlap the other calls; inactive = below about 31%
Wnt act = Wnt/beta-catenin pathway activation. Wnt/beta-catenin reporter cell assay, activator, plate reader. activation, % at 9.35 µM. 300,000 compounds, 1.2% hits. AID 743398; in the data active = activation above about 30%, passing the limit was not always enough; inconclusive = no clear call, values can overlap the other calls;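 note: 0% = neutral control wells and 100% = positive control wells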
PvdQ inh = blocks Pseudomonas aeruginosa PvdQ acylase activity; purified PvdQ acylase, fluorescence plate reader; inhibition, % at 10 µM; AID 488965; 340,000 compounds, 0.063% hits; in the data active = inhibition above about 30%, passing the limit was not always enough; inconclusive = no clear call, values can overlap the other calls;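 note: 0% = vehicle neutral wells and 100% = reference inhibitor wells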
Glyco luc inh = blocks N-linked glycosylation in D54 reporter cells | D54 ERlucT glycosylation luciferase reporter, 24 h; percent of 100 nM tunicamycin response | reporter increase, % at 12.5 µM | 360,000 compounds, 0.23% hits;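 active = mean luciferase reporter signal, scaled so untreated is 0 and the glycosylation-blocking control 100, at or above a set limit in every replicate; inconclusive = mean reaches the limit but not every replicate does; inactive = mean below the limit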;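 note: luciferase carries N-glycosylation sites so blocking glycosylation raises the light; 0% = median of neutral control wells and 100% = median of 100 nM tunicamycin wells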
esBAF inh = SWI/SNF esBAF complex inhibition. mouse ES cells, Bmi1-luciferase knock-in reporter, 24 h; 100% = twice the neutral-well signal. reporter increase, % at 12.5 µM. 350,000 compounds, 2% hits; in the data active = activation above about 40%; inconclusive = no clear call, values can overlap the other calls;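 note: 0% = median of the plate's neutral control wells and 100% = double that signal; a rise in the Bmi1 reporter signal indicates esBAF inhibition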
MITF TRPM1 HTS = activators of MITF-driven TRPM1 promoter activity in SK-MEL-5 cells | 300,000 compounds, 0.75% hits | SK-MEL-5 TRPM1-promoter luciferase, 24 h; % of positive control, neutral wells = 0 | AID 588334 | activation, % at 12.5 µM;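 active = mean activation of at least 80% with every replicate also reaching 80%; inconclusive = mean reaches 80% but some replicate falls short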;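 note: 0% = neutral control wells and 100% = parthenolide positive control wells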
Numbers without * were called inactive; ? = inconclusive; nt = not tested or not shown.

SMILES	Vif imaging	Wnt act	PvdQ inh	Glyco luc inh	esBAF inh	MITF TRPM1 HTS
CC(=O)c1c(C)n(C)c2ccc(O)cc12	-6	nt	6	1	-12	7
COc1ccc(-c2cn(CC[C@H]3CC[C@@H](NC(=O)NC(C)C)[C@H](CO)O3)nn2)cc1	nt	nt	nt	nt	-1	nt
Cc1cccc(NC(=S)NNC(=S)NC2CCCCC2)c1C	7	0	7	0	nt	-1
COCC(=O)N1C[C@@H]2[C@H](c3ccccc31)[C@H](CO)N2C(=O)C1CCCC1	nt	nt	nt	nt	1	nt
Nc1ccc(Oc2ncccn2)c(Cl)c1	-2	1	4	3	-3	-9
CCOc1ccc(S(=O)(=O)Nc2cccc(-c3ccc(N4CCCCCC4)nn3)c2)cc1	0	5	-3	-1	34	36
CCn1c(=NC(=O)c2ccco2)sc2cccc(F)c21	nt	28	-5	1	70*	20
Clc1ccc(Oc2cnc3ccccc3n2)cc1	-5	3	1	-7	10	60
CN1C(=O)c2cc(NC(=O)c3cnccn3)ccc2OC[C@@H]2O[C@H](CC(=O)N[C@H]3CCN(Cc4ccccc4)C3)CC[C@@H]21	nt	nt	nt	nt	-2	nt
O=C(Nc1ccc(Cl)c(Cl)c1)c1ccc(Cn2cc(Cl)cn2)cc1	-12	-24	-2	-5	69*	75
O=C(NCc1cccc(F)c1)[C@@H]1[C@@H](CO)[C@@H]2Cn3c(cccc3=O)[C@H]1N2	nt	nt	nt	nt	2	nt
O=C(O)c1ccc(S(=O)(=O)c2ccc3c(c2)C(=O)N(c2ccc(Br)cc2)C3=O)cc1	66*	2	-9	0	14	nt
COc1ccc(NC(=O)Nc2ccc3nonc3c2)cc1	6	39*	nt	0	nt	nt
C[C@@H]1CN([C@H](C)CO)C(=O)c2cc(NC(=O)Cc3ccccc3)ccc2O[C@@H]1CN(C)S(C)(=O)=O	nt	nt	nt	nt	2	nt
CC(=O)Nc1nc2c(s1)CCc1ccccc1-2	-8	0	-7	7	9	-13
CSCC[C@@H](C(=O)O)N1Cc2ccccc2C1=O	-3	0	-7	3	3	2
CCOC(=O)/C(C#N)=C/Nc1ccccc1OC	9	nt	10	-1	47*	117*
CN(C)c1ccc(-n2cc3c(=O)n(C)c(=O)n(C)c3c2)cc1	-6	nt	-15	0	71*	70
O=C(c1cc2ccccc2[nH]1)N1CCOCC1	5	36*	-1	1	nt	-23
CCC1(c2ccccc2)NC(=O)N(CC#N)C1=O (stereo unspecified)	-2	-3	-13	-1	-3	-7
CC(C)OCCCN1CN(S(=O)(=O)c2ccccc2)c2nc3ccccc3nc21	-13	7	-11	-3	43*	38
CN(CCO)c1c2c(nc3cc(-c4cccc(F)c4)nn13)CCCC2	2	40*	-6	-9	-14	nt
O=C(Nc1ncc(Cc2cccc(Cl)c2Cl)s1)C1CCCO1 (stereo unspecified)	0	44*	-19	-4	85*	133*
Cc1cccc(N2C(=O)CC(N(O)c3ccccc3)C2=O)c1 (stereo unspecified)	-1	14	1	1	61*	nt
CO[C@@H]1CN(C)C(=O)c2cc(NC(=O)C3CC3)ccc2OC[C@@H](C)N(S(=O)(=O)c2ccc(Cl)cc2)C[C@H]1C	nt	nt	nt	nt	0	nt
SMILES	Vif imaging	Wnt act	PvdQ inh	Glyco luc inh	esBAF inh	MITF TRPM1 HTS
CCOC(=O)c1c(C)[nH]c(N=Nc2ccc(OC)cc2)c1C	2	54*	-9	-7	nt	129*
CCCNC(=O)N1C[C@@H]2[C@H](c3ccccc31)[C@@H](CO)N2Cc1ccccc1F	nt	nt	nt	nt	0	nt
CNC[C@@H]1Oc2ccc(NC(=O)Cc3cn(C)c4ccccc34)cc2C(=O)N([C@H](C)CO)C[C@@H]1C	nt	nt	nt	nt	-2	nt
CCOC(=O)c1ccc(NS(=O)(=O)N2CCCCCC2)cc1	-2	-2	-17	-2	47*	19
O=C(O)c1ccc(N/N=C/C(Br)=C/c2ccccc2)cc1	-5	27	14	-6	74*	60
O=C(Nc1ccccc1C(F)(F)F)c1cc2ccccc2o1	-6	14	-1	-2	52*	56
c1ccc2c(-c3nc4ccccc4[nH]3)cccc2c1	0	-3	nt	28*	nt	nt
CCc1ccc(-c2cc(C(=O)N/N=C/c3ccco3)[nH]n2)cc1	-6	3	-9	1	nt	37
C[C@@H]1CCCCO[C@@H](CN(C)CC2CC2)[C@@H](C)CN([C@H](C)CO)C(=O)c2cc(NC(=O)Nc3ccc(C(F)(F)F)cc3)ccc2O1	nt	nt	nt	nt	-5	nt
O=C(CSc1ccc(Cl)cc1)N1CCOCC1	-3	5	-6	3	10	22
CCOC(=O)c1cnc2cc(-c3ccc(C)cc3)nn2c1C	-5	-2	nt	-2	71*	nt
Cn1cc(CNC(=O)c2cc(COc3ccc4c(c3)CCCC4)on2)cn1	6	1	-7	-1	4	6
CCOC(=O)c1nn(-c2ccc(C)c(C)c2)cc1O	-3	nt	-8	-7	46*	?
Cc1sc(NC(=S)NC(=O)c2ccco2)c(C(N)=O)c1C	-3	24	-13	2	49*	36
O=C(NNC(=O)c1ccccc1Br)c1ccccc1Cl	5	1	9	1	nt	4
O=C(C[C@@H]1C=C[C@H](NC(=O)NC2CCCCC2)[C@H](CO)O1)NCc1ccc(F)cc1	nt	nt	nt	nt	0	nt
CCCC(=O)Nc1sc(C(=O)Nc2cccc(N)c2)c(C)c1C(=O)OC	-3	37*	-14	-4	7	45
O=C(/C=C/C=C/c1ccc2c(c1)OCO2)N1CCCCC1	-4	1	-11	-6	51*	98*
CCCC(=O)Nc1ccc2c(c1)OC[C@@H](C)NC[C@H](C)[C@H](OC)CN(C)C2=O	nt	nt	nt	nt	-4	nt
C[C@H](CO)N1C[C@H](C)[C@@H](CN(C)Cc2cccc(F)c2)Oc2ncc(C3=CCCC3)cc2C1=O	nt	nt	nt	nt	-4	nt
CC(=O)Nc1nc2ccc(Br)cc2s1	nt	nt	-10	-1	62*	24
Cc1ccc(C(=O)CSc2cc(C)[nH]c(=O)n2)cc1	-24	29	-7	-19	-26	26
CCC(=O)Nc1ccc2c(c1)C(=O)N(C)[C@@H]1CC[C@H](CC(=O)NCc3ccc(OC)cc3)O[C@@H]1CO2	nt	nt	nt	nt	-2	nt
CCOc1ccc(NC(C(=O)Nc2cccc(C(C)=O)c2)c2ccccc2)cc1 (stereo unspecified)	0	2	-12	-2	nt	9
C[C@@H]1CN([C@H](C)CO)C(=O)c2cccc(NC(=O)C3CCOCC3)c2O[C@@H]1CN(C)S(=O)(=O)c1cccs1	nt	nt	nt	nt	1	nt
O=C(NNC1CC(=O)N(c2cccc(Cl)c2)C1=O)c1cccs1 (stereo unspecified)	53*	-1	-7	1	nt	-7
Nc1ccc2nc3c(=O)n(C4CCCCC4)c(=O)[nH]c3nc2c1	nt	43*	-1	7	37	79
